A selection follows.
aSyn 5UTR act: Activators via SNCA 5'UTR binding, MLPCN; alpha-synuclein 5'UTR reporter, activators screen; activity score, % (tested at 7.5 µM), hits read low; 300,000 tested, 7.1% active; AID 1814; in the data active = activity score below about -60%
* hit, by the source's call.

SMILES | aSyn 5UTR act
Cn1nnnc1SCc1csc(Nc2ccccc2)n1 | -109*
O=C(C(Cl)c1ccccc1)N1CCCC1 (stereo not drawn) | -112*
O=C(c1csc(Nc2ccccc2Cl)n1)N1CCCC1 | -117*
CC(=O)c1c(C)[nH]c(C(=O)NCCc2c[nH]c3ccccc23)c1C | -89*
CCOc1ccc(NC(=O)N2CCC(c3ccc(C)cc3)C2)cc1 (stereo not drawn) | -67*
Cc1ccccc1NC(=O)Nc1ccc(C(F)(F)F)cc1 | -100*
O=C(N=C1N=C2C=CC=CN2Cc2ccccc21)c1ccc(S(=O)(=O)N2CCOCC2)cc1 | -143*
Cc1nc(-c2ccc(NC(=O)c3ccccc3Br)cc2)cs1 | -161*
Cc1ccccc1CSCC(=O)Nc1ccccc1F | -79*
O=C(N/N=C/c1ccc(-c2cccc([N+](=O)[O-])c2)o1)c1cccs1 | -118*
CSc1ccc(C2NN=C(c3ccccc3)S2)cc1 (stereo not drawn) | 68
Cc1c(C(=O)N(C)c2cccc(Cl)c2)cnn1-c1ccccc1 | -104*
COc1ccccc1Nc1nc(NCC(C)C)nc(N)c1[N+](=O)[O-] | 77
CC1(C)CC(=O)c2cnc(N3CCc4ccccc4C3)nc2C1 | -218*
CCCCOc1ncnc2c1[nH]c1ccc(C)cc12 | -93*
CC1Cc2ccccc2N1C(=O)Cc1cccs1 (stereo not drawn) | 38
Brc1ccc(COc2cccc3cccnc23)cc1 | -81*
CCCc1ccc(-c2cc(NC(=O)CSc3n[nH]c(N)n3)n(-c3ccccc3)n2)cc1 | -141*
Cc1cc(C)nc(Nc2n[nH]c(-c3ccccc3Cl)n2)n1 | -141*
Cc1cc(Nc2ccccc2)nc(-c2ccccc2O)n1 | -101*
N#Cc1cc2c(N)c(C(=O)Nc3ccccc3)sc2nc1N | -124*
COc1ccc(/C(N)=N/OC(=O)c2ccc(C)c([N+](=O)[O-])c2)cc1OC | -126*
COC(=O)c1ccc(CN2C(=O)NC3(CCC(C)CC3)C2=O)cc1 (stereo not drawn) | -70*
Cc1nn(C)c(Sc2ccccc2N)c1[N+](=O)[O-] | -69*
NC(=O)N/N=C/c1ccc2cccc(OCc3ccccc3)c2n1 | 60
SMILES | aSyn 5UTR act
O=C(NCc1cccs1)Nc1ccc2c(c1)OCO2 | -145*
O=C(Nc1ccc(Cc2ccncc2)cc1)c1cccs1 | -66*
COc1cc(C)ccc1OCc1cc(C(=O)N2CCN(C3CCCCC3)CC2)no1 | -99*
O=C(NC(=S)Nc1ncccn1)c1ccccc1Cl | -181*
O=C(O)C(=O)/C(=C\c1ccccc1)c1ccc2ccccc2n1 | -90*
COc1nc(-c2ccccc2)nnc1-c1ccccc1 | -124*
CC(C)Oc1ccc(C(=O)Nc2ccc(C(F)(F)F)n(C)c2=O)cc1 | -82*
O=[N+]([O-])c1ccc(Sc2cccc[n+]2[O-])c2nonc12 | 85
O=C(Nc1nccs1)c1ccc(N2CCOCC2)c([N+](=O)[O-])c1 | -80*
O=C(NC1CCCCC1)c1ccc2c(c1)OCCO2 | -82*
CCSc1nsc(NC(=O)Nc2ccc(F)cc2F)n1 | -138*
O=C(Nc1nc(-c2ccccn2)cs1)c1ccc(Cl)s1 | 68
O=C(NC(=S)NCc1nc2ccccc2[nH]1)c1ccc(F)cc1 | -119*
COc1cccc(-n2cc(-c3ccc(F)cc3)[nH]c2=S)c1 | -158*
Cc1ccccc1NC(=O)/C=C/c1ccc([N+](=O)[O-])s1 | -80*
Cc1ccc(S(=O)(=O)N2CCCCC2CCNC(=O)C(=O)NCc2ccco2)cc1 (stereo not drawn) | -66*
Cc1ccc(C)n1-c1ccc(C(=O)Nc2ccccc2)cc1 | -82*
O=C(COC(=O)CNC(=O)c1ccccc1)Nc1nc(-c2ccccc2)cs1 | -71*
CCc1cc(C(c2ccc(OC)c(OC)c2)N2CCOCC2)c(NC(=O)c2ccccc2)s1 (stereo not drawn) | -62*
COc1ccc(-n2nnnc2-c2cccc(OC)c2)cc1 | 64
CCCOc1cccc(-c2cc(-c3n[nH]c(=S)n3CC)c3ccccc3n2)c1 | -72*
COC(=O)c1cnn(-c2cc(Oc3cccc(C)c3)ncn2)c1N | -138*
Cc1cc2oc(=O)cc(CN3CCC(C)CC3)c2c(C)c1Cl | -88*
O=C(NCC1CCCO1)c1ccc(-c2ccccc2Cl)o1 (stereo not drawn) | -115*
Cc1cccc(NC(=S)NC(=O)c2ccc(Br)o2)c1C | -74*
SMILES | aSyn 5UTR act
CCN1CCN(c2ccc(NC(=O)c3ccco3)cc2Cl)CC1 | -112*
O=C(NCCc1cccc(Cl)c1)c1cccnc1 | -84*
Oc1ccccc1-c1csc(-c2ccccc2)n1 | -122*
Cc1cccc2nc(CSc3nc4ccccc4o3)cn12 | -89*
CCOC(=O)c1ccc(-c2c(-c3cc(OC)c(OC)c(OC)c3)noc2C)cc1F | 58
Cn1nc(-c2ccccc2)cc1NC(=O)C1CCCCC1 | -70*
COc1ccc(C2Nc3ccccc3C(=O)N2c2ccc(C)cc2)cc1Cn1nc(C)c([N+](=O)[O-])c1C (stereo not drawn) | -105*
O=C(Nc1ccccc1F)c1ccc(OCc2ccccc2)cc1 | -141*
C/C(=N\NC(=O)c1cccc(Br)c1)c1ccccn1 | 108
COC(=O)Cn1c(=NC(=O)c2ccc(Cl)s2)sc2cc(C)ccc21 | -184*
CCOc1ccc(-c2csc3nc[nH]c(=O)c23)cc1 | -154*
CC(=O)c1ccc(N/C=C/C(=O)c2ccc(Br)cc2)cc1 | -226*
CCCc1ccc(OCc2nc(-c3ccc(NC(=O)c4cccs4)cc3)no2)cc1 | -169*
O=C(CN1C(=O)CCC1=O)Nc1nc(-c2ccc(Cl)s2)cs1 | -64*
COc1ccccc1Nc1nc(-c2sc(NC(=O)c3cccc(Cl)c3)nc2C)cs1 | -86*
O=[N+]([O-])c1ccc(N=NNc2ccccc2)cc1 | -139*
CCN(Cc1ccccc1)S(=O)(=O)c1ccc(C(=O)Nc2nnc(-c3ccccc3OC)o2)cc1 | 67
Cc1cccc(OCC(=O)Nc2sc3c(c2C#N)CCC3)c1 | -100*
COc1cc(-c2ccc(NC(=O)NC3CC3)c(OC)c2)ccc1NC(=O)NC1CC1 | -99*
CCN(CC)Cc1ccc(NC(=O)c2sc3cc(Cl)ccc3c2Cl)cc1 | 104
O=c1nc(/C=C/c2ccc(-c3ccc(F)cc3)o2)cc(C(F)(F)F)[nH]1 | -62*
CCOC(=O)N=Nc1c2ccccc2c2nc3no[nH]c3nc12 | 119
Cc1ccc(-n2nc3c(N4CCC(C(=O)NCCc5ccccc5C)CC4)nnc(C)c3c2C)cc1 | 72
Cc1ccc(Cl)c(OCC(=O)Nc2cccnc2)c1 | -116*
COc1cccc(C2=NN(S(C)(=O)=O)C(c3cccs3)C2)c1 (stereo not drawn) | -107*
SMILES | aSyn 5UTR act
COc1ccc(C2C(C#N)=C(N)N(c3ccccc3)C3=C2C(=O)CCC3)cc1Cn1cc([N+](=O)[O-])cn1 (stereo not drawn) | 58
Cc1cc(NC(=O)c2oc3ccccc3c2C)ccc1-n1cnnn1 | -124*
O=C(N/N=C/C=C/c1ccccc1)c1n[nH]c2c1CCC2 | 70
O=C(Nc1ccc(Cl)cc1Cl)c1ccc(Br)o1 | -124*
c1ccc(-c2nc3c([nH]2)CCc2nonc2-3)cc1 | -66*
COc1ccccc1NC(=O)c1cc2ccccc2o1 | -92*
CNC(=O)c1ccc(-c2ccc(Cl)c(Cl)c2)s1 | -94*
O=[N+]([O-])c1ccc2nc(-c3ccc(Cl)cc3)[nH]c2c1 | -221*
CCN(C(=O)COC(=O)c1cc(-c2ccc3cc(OC)ccc3c2)nc2ccccc12)C1CCS(=O)(=O)C1 (stereo not drawn) | 67
Cc1nc(-c2ccccc2)nc2[nH]ccc(=O)c12 | -101*
CN(Cc1ccccc1)C(=O)c1ccc([N+](=O)[O-])o1 | -84*
